Records with an inconclusive call do not appear. A call without a number means that no potency is given here. Activity calls are given as the source filed them. Unless noted, the call rests on the fitted dose curve; in most records, active means well fitted inhibition curve with a large enough effect; inconclusive means small, poorly fitted or top-dose-only effect; inactive means flat fitted curve, though single readings scatter.
Tests used:
[1] = target: Bile acid receptor (Homo sapiens) (UniProt Q96RI1); experiment: qHTS assay for small molecule antagonists of farnesoid X receptor signaling (AID 588526; calls by dose curve)
Chain of Bile acid receptor (Homo sapiens) (Q96RI1 whole entry, looked up): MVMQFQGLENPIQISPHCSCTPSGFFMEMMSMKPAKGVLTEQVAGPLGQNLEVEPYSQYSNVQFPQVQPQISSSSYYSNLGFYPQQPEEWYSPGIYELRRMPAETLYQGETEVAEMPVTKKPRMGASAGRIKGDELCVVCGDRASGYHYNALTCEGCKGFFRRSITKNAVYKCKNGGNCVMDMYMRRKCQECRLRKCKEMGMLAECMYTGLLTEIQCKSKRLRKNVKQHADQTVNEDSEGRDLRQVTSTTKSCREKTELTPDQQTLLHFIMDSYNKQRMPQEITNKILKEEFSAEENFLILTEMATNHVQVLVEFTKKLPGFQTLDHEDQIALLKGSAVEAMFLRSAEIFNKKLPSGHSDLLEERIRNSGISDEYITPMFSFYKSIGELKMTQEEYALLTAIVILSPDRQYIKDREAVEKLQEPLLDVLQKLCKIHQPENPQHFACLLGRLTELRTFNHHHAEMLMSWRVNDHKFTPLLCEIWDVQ
Method in brief: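 Antagonist mode: titrated compounds tested against chenodeoxycholic acid stimulation (normalized to 50 uM CDCA and DMSO) in GeneBLAzer HEK293T cells for 16 h. Beta-lactamase read by CCF4 fluorescence; IC50 from Hill fits.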

[2] = target: Glucocorticoid receptor (Homo sapiens) (UniProt P04150); experiment: qHTS assay for small molecule agonists of glucocorticoid receptor signaling (AID 588532; active means well fitted curve in the direction sought with a large enough effect in the signal ratio, with a control signal flat; the % refers to the signal ratio); conditions: HeLa MMTV-bla, beta-lactamase ratio, agonist, 18 h; stronger effect = higher value; percent of dexamethasone control, DMSO zero
Chain of Glucocorticoid receptor (Homo sapiens) (P04150 whole entry, looked up): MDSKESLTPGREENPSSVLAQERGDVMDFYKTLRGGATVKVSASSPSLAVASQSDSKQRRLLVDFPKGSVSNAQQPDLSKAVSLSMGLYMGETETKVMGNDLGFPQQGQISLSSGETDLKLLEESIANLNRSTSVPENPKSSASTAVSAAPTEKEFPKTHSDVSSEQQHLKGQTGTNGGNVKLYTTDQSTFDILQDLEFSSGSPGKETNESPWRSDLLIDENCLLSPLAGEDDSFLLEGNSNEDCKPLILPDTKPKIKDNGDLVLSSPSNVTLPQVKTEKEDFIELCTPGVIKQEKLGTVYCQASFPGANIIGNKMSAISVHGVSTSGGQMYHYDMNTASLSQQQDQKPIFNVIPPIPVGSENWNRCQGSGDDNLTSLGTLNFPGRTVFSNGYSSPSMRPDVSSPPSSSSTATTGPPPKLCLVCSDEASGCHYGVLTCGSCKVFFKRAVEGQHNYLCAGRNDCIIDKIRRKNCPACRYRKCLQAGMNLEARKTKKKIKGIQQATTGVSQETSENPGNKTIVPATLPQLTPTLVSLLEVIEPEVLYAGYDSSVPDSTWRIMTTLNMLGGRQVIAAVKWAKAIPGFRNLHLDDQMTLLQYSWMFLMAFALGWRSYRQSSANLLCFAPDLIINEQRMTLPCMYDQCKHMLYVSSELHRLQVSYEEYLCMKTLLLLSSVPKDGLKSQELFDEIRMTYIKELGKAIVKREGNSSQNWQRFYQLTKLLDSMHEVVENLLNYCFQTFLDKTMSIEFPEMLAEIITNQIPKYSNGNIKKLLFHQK
Method in brief: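 MMTV-bla HeLa beta-lactamase reporter cells in 1% charcoal/dextran FBS medium, compounds up to 92 uM for 18 h at 37 C, CCF4 readout; normalized to 0.1 uM dexamethasone (100%), EC50 and efficacy from Hill fits.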

[3] = target: Vitamin D3 receptor (Homo sapiens) (UniProt P11473); experiment: qHTS assay for small molecule antagonists of vitamin D receptor signaling (AID 588541; calls by dose curve;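 further: receptor activated by calcitriol during compound treatment; series mostly up to about 77 µM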)
Chain of Vitamin D3 receptor (Homo sapiens) (P11473 whole entry, looked up): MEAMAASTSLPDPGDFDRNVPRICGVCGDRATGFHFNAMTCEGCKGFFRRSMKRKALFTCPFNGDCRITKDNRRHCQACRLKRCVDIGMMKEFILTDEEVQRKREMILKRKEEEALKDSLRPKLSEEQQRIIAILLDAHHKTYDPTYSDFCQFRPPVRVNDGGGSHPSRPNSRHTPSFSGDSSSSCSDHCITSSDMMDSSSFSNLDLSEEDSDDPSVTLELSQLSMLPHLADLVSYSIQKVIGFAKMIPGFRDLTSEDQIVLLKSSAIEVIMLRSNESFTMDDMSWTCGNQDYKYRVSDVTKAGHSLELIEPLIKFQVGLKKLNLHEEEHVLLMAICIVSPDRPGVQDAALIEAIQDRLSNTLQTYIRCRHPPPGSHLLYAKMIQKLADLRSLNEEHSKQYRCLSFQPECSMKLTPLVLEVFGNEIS
Method in brief: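 VDR-UAS-bla HEK293T cells in 2% charcoal-stripped FBS were stimulated with 1-alpha,25-dihydroxyvitamin D3 (3 nM final) plus compound for 16 h at 37 C. The beta-lactamase CCF4 readout was normalized to 50 nM agonist and DMSO, and Hill fits gave IC50.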

[4] = target: Vitamin D3 receptor (Homo sapiens) (UniProt P11473); experiment: qHTS assay for small molecule agonists of vitamin D receptor signaling (AID 588543; calls by dose curve)
Method in brief: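 Agonist-mode beta-lactamase reporter: HEK293T VDR-UAS-bla cells in charcoal-stripped 2% FBS, compound series 16 h 37 C, CCF4 2 h RT. EC50 from Hill fit, scaled against DMSO and 50 nM calcitriol control.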

[5] = target: Thyroid hormone receptor beta (Homo sapiens) (UniProt P10828); experiment: qHTS assay for small molecule agonists of thyroid hormone receptor beta signaling (AID 588545; calls by dose curve)
Chain of Thyroid hormone receptor beta (Homo sapiens) (P10828 whole entry, looked up): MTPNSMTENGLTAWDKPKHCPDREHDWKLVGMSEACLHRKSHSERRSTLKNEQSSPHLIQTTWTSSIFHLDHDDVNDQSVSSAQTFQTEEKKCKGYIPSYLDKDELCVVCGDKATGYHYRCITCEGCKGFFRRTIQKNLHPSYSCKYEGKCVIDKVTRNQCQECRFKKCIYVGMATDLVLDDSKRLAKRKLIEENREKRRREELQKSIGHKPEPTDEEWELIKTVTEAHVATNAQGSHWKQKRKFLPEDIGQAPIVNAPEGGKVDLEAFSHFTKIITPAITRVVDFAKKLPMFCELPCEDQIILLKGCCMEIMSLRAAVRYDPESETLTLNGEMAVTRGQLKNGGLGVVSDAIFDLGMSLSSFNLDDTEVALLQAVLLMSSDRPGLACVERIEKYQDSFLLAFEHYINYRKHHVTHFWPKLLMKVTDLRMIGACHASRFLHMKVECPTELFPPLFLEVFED
Method in brief: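 TR-UAS-bla GripTite HEK 293 cells (2500/well, medium with 2% charcoal/dextran FBS) were treated in agonist mode for 18 h at 37 C, titrated. Beta-lactamase was read by CCF4 ratio after 2 h; normalized to 10 nM T3 (100%) and DMSO, Hill-fitted for EC50 and efficacy.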

[6] = qHTS assay for small molecule antagonists of retinoid X receptor alpha signaling (AID 588546; active means well fitted inhibition curve with a large enough effect in the signal ratio, with a control signal flat, not every such curve was filed as active; the % refers to the signal ratio;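 further: cells stimulated with 9-cis-retinoic acid as agonist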); conditions: HEK293T RXRa-UAS-bla, beta-lactamase ratio, antagonist mode; measured here: W530 green channel, cytotoxicity proxy
Method in brief: (§1)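 Beta-lactamase reporter inhibition, read as CCF4 fluorescence ratio (ex 405, em 460/530 nm) after 2 h at RT. HEK293T UAS-bla cells, 2500/well, were stimulated with 9-cis-RA at 500 or 100 nM final alongside test compound for 18 h at 37 C.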

[7] = target: Retinoic acid receptor RXR-alpha (Homo sapiens) (UniProt P19793); experiment: as above; conditions: HEK293T RXRa-UAS-bla, beta-lactamase ratio, antagonist mode
Chain of Retinoic acid receptor RXR-alpha (Homo sapiens) (P19793 whole entry, looked up): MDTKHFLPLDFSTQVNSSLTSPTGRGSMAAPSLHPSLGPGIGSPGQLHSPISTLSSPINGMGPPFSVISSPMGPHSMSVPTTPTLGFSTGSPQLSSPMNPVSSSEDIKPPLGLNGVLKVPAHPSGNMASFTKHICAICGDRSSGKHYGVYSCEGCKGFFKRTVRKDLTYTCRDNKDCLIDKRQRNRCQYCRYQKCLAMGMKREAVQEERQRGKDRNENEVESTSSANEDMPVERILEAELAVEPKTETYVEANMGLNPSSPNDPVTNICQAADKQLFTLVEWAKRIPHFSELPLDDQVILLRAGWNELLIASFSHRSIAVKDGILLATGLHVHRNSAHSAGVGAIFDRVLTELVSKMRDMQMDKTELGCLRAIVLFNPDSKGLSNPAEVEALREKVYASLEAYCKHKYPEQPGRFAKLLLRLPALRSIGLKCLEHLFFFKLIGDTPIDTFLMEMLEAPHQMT
Method in brief: as §1

[8] = target: Thyroid hormone receptor beta (Homo sapiens) (UniProt P10828); experiment: qHTS assay for small molecule antagonists of thyroid hormone receptor beta signaling (AID 588547; active means well fitted inhibition curve with a large enough effect in the signal ratio, with a control signal flat, not every such curve was filed as active; the % refers to the signal ratio;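 further: cells stimulated with 0.4 nM T3 agonist during compound exposure; series mostly up to about 77 µM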); conditions: TR-UAS-bla HEK293, beta-lactamase ratio, antagonist mode, 18 h
Method in brief: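 TR-UAS-bla GripTite HEK293 cells in 2% charcoal/dextran FBS medium; compounds 0.59 nM to 92 uM with T3 at 0.4nM final, 18 h at 37 C. Beta-lactamase read by CCF4 fluorescence (460/530 nm); Hill fits gave IC50 and efficacy.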

[9] = target: Voltage-gated inwardly rectifying potassium channel KCNH2 (Homo sapiens) (UniProt Q12809); experiment: qHTS Assay for Small Molecule Inhibitors of the Human hERG Channel Activity (AID 588834);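 further: top concentration of the series differs between compounds; lower thallium flux fluorescence means stronger hERG block; nearly all actives have a fitted effect of over 50% in size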
Chain of Voltage-gated inwardly rectifying potassium channel KCNH2 (Homo sapiens) (Q12809 whole entry, looked up): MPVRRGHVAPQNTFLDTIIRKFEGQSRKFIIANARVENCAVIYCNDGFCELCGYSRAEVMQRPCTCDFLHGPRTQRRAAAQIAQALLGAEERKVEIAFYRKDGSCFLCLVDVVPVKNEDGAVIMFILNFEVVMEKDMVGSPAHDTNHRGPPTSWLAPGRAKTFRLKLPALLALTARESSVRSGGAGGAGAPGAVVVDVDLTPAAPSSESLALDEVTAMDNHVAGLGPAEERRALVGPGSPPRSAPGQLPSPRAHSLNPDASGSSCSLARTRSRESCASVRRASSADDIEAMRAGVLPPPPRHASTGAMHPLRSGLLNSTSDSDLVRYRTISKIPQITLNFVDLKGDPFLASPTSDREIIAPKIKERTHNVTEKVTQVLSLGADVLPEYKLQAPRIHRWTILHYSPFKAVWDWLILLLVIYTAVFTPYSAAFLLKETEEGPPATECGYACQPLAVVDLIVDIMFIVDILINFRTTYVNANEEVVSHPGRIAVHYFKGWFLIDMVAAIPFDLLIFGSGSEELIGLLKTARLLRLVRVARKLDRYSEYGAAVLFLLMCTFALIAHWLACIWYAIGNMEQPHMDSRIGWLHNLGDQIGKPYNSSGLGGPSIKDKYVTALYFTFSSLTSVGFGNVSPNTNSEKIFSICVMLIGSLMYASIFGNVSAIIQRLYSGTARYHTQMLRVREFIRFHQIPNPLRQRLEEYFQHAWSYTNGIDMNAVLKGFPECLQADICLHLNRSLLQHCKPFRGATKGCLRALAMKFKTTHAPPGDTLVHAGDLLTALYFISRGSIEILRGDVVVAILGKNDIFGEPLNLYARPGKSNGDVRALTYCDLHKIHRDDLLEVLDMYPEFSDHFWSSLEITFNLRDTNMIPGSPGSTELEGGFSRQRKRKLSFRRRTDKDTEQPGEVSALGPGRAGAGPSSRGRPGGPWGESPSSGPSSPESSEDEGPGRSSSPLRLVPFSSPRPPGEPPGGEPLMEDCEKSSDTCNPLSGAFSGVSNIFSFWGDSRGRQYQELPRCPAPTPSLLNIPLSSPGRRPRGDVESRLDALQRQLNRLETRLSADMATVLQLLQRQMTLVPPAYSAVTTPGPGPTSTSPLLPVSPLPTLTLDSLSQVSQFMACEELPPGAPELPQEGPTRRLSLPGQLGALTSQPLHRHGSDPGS
Method in brief: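 Kinetic FDSS fluorescence; U2OS + hERG BacMam (~100 virus particles/cell); FluxOR Tl+ flux; ~10 min cpd; AC50 (Hill).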

[10] = target: Luciferin 4-monooxygenase (Photinus pyralis) (UniProt P08659); experiment: Biochemical firefly luciferase enzyme assay for NPC (AID 624030);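 further: purified P. pyralis luciferase at 10 nM with luciferin and ATP substrate; series mostly up to about 59 µM; nearly all actives have a fitted effect of over 70% in size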
Chain of Luciferin 4-monooxygenase (Photinus pyralis) (P08659 whole entry, looked up): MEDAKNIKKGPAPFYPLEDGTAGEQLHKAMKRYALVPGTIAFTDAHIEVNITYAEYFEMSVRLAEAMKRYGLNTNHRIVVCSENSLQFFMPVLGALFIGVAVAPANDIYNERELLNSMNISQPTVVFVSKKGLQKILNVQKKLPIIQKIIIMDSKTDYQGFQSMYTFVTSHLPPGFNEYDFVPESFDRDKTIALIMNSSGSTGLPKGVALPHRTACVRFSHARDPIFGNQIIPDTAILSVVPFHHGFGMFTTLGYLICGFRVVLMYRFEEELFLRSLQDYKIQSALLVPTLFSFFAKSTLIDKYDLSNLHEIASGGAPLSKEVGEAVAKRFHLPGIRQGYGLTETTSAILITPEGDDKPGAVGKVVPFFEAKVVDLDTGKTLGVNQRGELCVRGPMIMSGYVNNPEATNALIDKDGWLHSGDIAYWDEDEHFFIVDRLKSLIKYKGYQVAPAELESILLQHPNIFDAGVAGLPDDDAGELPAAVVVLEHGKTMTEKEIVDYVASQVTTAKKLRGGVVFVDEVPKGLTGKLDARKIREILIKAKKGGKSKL
Method in brief: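 Purified P. pyralis luciferase at 10 nM in 50 mM Tris Acetate (final), luminescence read within 5 minutes of enzyme addition to compounds. Activity normalised to PTC124 versus DMSO; concentration-response curves classed by r2, magnitude and activity.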

[11] = S16 Schwann cell PMP22 intronic element beta-lactamase assay (AID 624044; calls by dose curve; further: potency means the concentration at half of the fitted maximal effect; nearly all actives have a fitted effect of over 15% in size)
Method in brief: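 Rat S16 Schwann cells with beta-Lac driven by a PMP22 intronic element, compound-treated 24 h at 37 °C. LiveBLAzer FRET B/G read: 460 nm normalized to potassium clavulanate vs DMSO; 535 nm FRET as viability; concentration-effect curves classified.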

O=C(NO)c1ccccc1
outcome [1]: inactive | activation [2]: -5.9% (inactive) | outcome [3]: inactive | outcome [4]: inactive | outcome [5]: inactive | max response [6]: -10.6% | max response [7]: -9.23% (inactive) | activity change % (negative = inhibition) [8]: -5.82% (inactive) | Potency [9]: inactive | Potency [10]: inactive

OCCCc1ccccc1
Potency [10]: inactive

CO/N=C(/C(=O)N[C@@H]1C(=O)N2C(C(=O)[O-])=C(C[n+]3ccn4ncccc43)CS[C@H]12)c1nsc(N)n1
Potency [10]: inactive

COC(=O)C1=C(C)NC(COC(N)=O)=C(C(=O)OC(C)C)C1c1cccc(Cl)c1Cl (centres undefined)
Potency [10]: inactive

CCN(CC)CCNC(=O)c1ccc(NS(C)(=O)=O)cc1
Potency [10]: inactive

CC(=O)OCC(=O)Nc1cc(C#N)cc(NC(=O)COC(C)=O)c1Cl
Potency [10]: inactive

O=C(O)CCC(=O)OC[C@@H](NC(=O)C(Cl)Cl)[C@H](O)c1ccc([N+](=O)[O-])cc1
Potency [10]: inactive

CO[C@@]1(NC(=O)CSC[C@@H](N)C(=O)O)C(=O)N2C(C(=O)O)=C(CSc3nnnn3C)CS[C@@H]21
Potency [10]: inactive

CN=C(N)NC(=O)Nc1c(C)cccc1C
Potency [10]: inactive

COc1cc(NS(=O)(=O)c2ccc(N)cc2)nc(C)n1
Potency [10]: inactive

CCOC(=O)c1ccc(OCCN2C[C@H](O)[C@@H](O)[C@H](O)[C@H]2CO)cc1
Potency [10]: inactive

Cc1ccc(/C=N/n2c(-c3ccccc3)csc2=S)cc1
Potency [10]: inactive

C[N+]1(CC2COC(c3ccccc3)(c3ccccc3)O2)CCCCC1 (centres undefined)
Potency [10]: inactive

O=C(CCCCCCCCC#CI)Oc1ccccc1
Potency [10]: inactive

CC(CCc1ccc2c(c1)OCO2)NN (centres undefined)
Potency [10]: inactive

Cc1cccc(N(C)C(=S)Oc2ccc3c(c2)CCC3)c1
Potency [10]: inactive

CN1CCC(N(Cc2cccs2)c2ccccc2)CC1
Potency [10]: inactive

C[C@H](CN1CCCC1)C(=O)c1ccc(C(F)(F)F)cc1
Potency [10]: inactive

Oc1ccc(CCNCCCCCCNCCc2ccccc2)cc1O
Potency [10]: inactive

O=C1[C@@H]2[C@H]3CC[C@H](C3)[C@@H]2C(=O)N1CCCCN1CCN(c2ncccn2)CC1
Potency [10]: inactive

Nc1c(NC/C=C\COc2cc(CN3CCCCC3)ccn2)c(=O)c1=O
Potency [10]: inactive

CN(C(=O)C(Cl)Cl)c1ccc(OC(=O)c2ccco2)cc1
Potency [10]: inactive

CCOC(=O)[C@H](CCc1ccccc1)N[C@@H](C)C(=O)N(CC(=O)O)C1Cc2ccccc2C1
Potency [10]: inactive

Nc1nnnn1-c1ccccc1
Potency [10]: inactive

C[C@H]1NCc2cc(-c3ccc4c(=O)c(C(=O)O)cn(C5CC5)c4c3OC(F)F)ccc21
Potency [10]: inactive

O=C(O)c1ccccc1S
Potency [10]: inactive

CC(=O)OCC[N+](C)(C)C
Potency [10]: inactive

N[C@@H](Cc1cc(I)c(O)c(I)c1)C(=O)O
Potency [10]: inactive

O=C(O)Cc1ccccc1Oc1ccc(Cl)cc1Cl
Potency [10]: inactive

CCCCCC1Nc2cc(C(F)(F)F)c(S(N)(=O)=O)cc2S(=O)(=O)N1 (centres undefined)
Potency [10]: inactive

CC(=O)Nc1ccn(C2COC(COC(=O)c3ccccc3)O2)c(=O)n1 (centres undefined)
Potency [10]: inactive

Cn1cc(S(C)=O)c(=O)c2ccc(F)cc21 (centres undefined)
Potency [10]: inactive

CC[N+]1(CC)CCC(=C(c2ccccc2)c2ccccc2)C1C (centres undefined)
Potency [10]: inactive

OCc1cccnc1
Potency [10]: inactive

Cc1nc([N+](=O)[O-])cn1-c1ccc([N+](=O)[O-])cc1
Potency [10]: inactive

OC(CCCN1CCCCC1)(c1ccccc1)c1ccccc1
Potency [10]: inactive

CC(=O)N(CC(O)CO)c1c(I)c(C(=O)NCCO)c(I)c(C(=O)NCC(O)CO)c1I (centres undefined)
Potency [10]: inactive

CC(C)(C)c1nnc(NS(=O)(=O)c2ccccc2)s1
Potency [10]: inactive

O=C(O)c1[nH]n(-c2ccc(S(=O)(=O)O)cc2)c(=O)c1N=Nc1ccc(S(=O)(=O)O)cc1
Potency [10]: inactive

CCCCCCCCCCCCCC[N+](C)(C)C
Potency [11]: 25.1 µM (active)

Source: PubChem BioAssay (NCATS)
